For 39 compounds, growth results are on record in PubChem BioAssay (NCI).

This is part of a sample that, as a whole, favours compounds with a hit. Of some 83,000 tested, about 20% had one in any assay.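 A percent growth of 40 corresponds to 60% growth inhibition; 0 means no net growth; -100 means all cells died. Active threshold: below 10.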 Active and inactive are the calls of the source.

The first test has as its system SR leukemia. Briefly: NCI-60 one-dose screen, 48 h (100 = growth as untreated, 0 = no growth, -100 = all killed). The note with it: 10 µM unless noted.
In the case of `O=[N+]([O-])c1ccc(S(=O)(=O)N2CCN(c3ccnc4cc(Cl)ccc34)CC2)c([N+](=O)[O-])c1`, the growth was 3.12% (active).

For the compound `CCN(Cc1ccc(CN(CC)C(=O)C(Cl)(Cl)Cl)cc1)C(=O)C(Cl)(Cl)Cl`, the growth was 32.8% (inactive).

With `COc1ccc(Cn2cc(COc3cc(/C=C/C(=O)c4cc(OC)c(OC)c(OC)c4)ccc3OC)nn2)cc1`, the growth was 5.65% (active).

Consider `N#CC1=C(N)n2nc(-c3ccncc3)nc2NC1c1cccc2ccccc12` (centres undefined), for which the growth was 80.3% (inactive).

Turning to `COc1ccc(/C=C/C(=O)c2ccc(B(O)O)cc2)cc1O`, the growth was 19.6% (inactive).

Turning to `Nc1nc(-c2ccccc2)cs1`, the growth was 94.5% (inactive).

Regarding `NS(=O)(=O)c1ccc(NCC(=O)Nc2ccc(-c3nc4ccccc4s3)cc2)cc1`, the growth was 16% (inactive).

For the compound `COc1cc(Br)c(OC)cc1Br`, the growth is 111% (inactive).

Take `COc1cc(NS(C)(=O)=O)ccc1Nc1c2ccc([N+](=O)[O-])cc2nc2c(C)cccc12`: the growth was 15.6% (inactive).

For the compound `O=C(Nc1ccc(I)cc1)c1cccc([N+](=O)[O-])c1O`, the growth was 31.6% (inactive).

The subject of another test is RPMI-8226 leukemia. The test is described as above. As to conditions: 10 µM unless noted.
In the case of `CCSc1nnc(Nc2ccc(C(C)C)cc2)s1`, the growth was 72.2% (inactive).

On to `O=C(Cc1c(F)cccc1Cl)Nc1ccc(S(=O)(=O)Nc2ncccn2)cc1`, for which the growth was 70.4% (inactive).

For the compound `CC1(C)OC2COC3(C(=O)O)OC(C)(C)OC3C2O1` (centres undefined), the growth is 109% (inactive).

As for `COc1cc(-n2nc(C(=O)Nc3ccc(C(=O)O)cc3)nc2-c2ccccc2)cc(OC)c1OC`, the growth was 108% (inactive).

In the case of `CN1CCN(CCCOc2ccc3nc(Nc4ccc(C(F)(F)F)c(Cl)c4)ccc3c2)CC1`, the growth is -6.92% (active).

Consider `COc1ccc(S(=O)(=O)NCCNc2nccc(-c3c(-c4ccccc4)nc4sccn34)n2)cc1`, for which the growth is 27.4% (inactive).

Consider `O=c1[nH]c(-c2cn(-c3ccc(Cl)cc3)nn2)nc2ccccc12`, for which the growth was 83.5% (inactive).

On to `COc1ccc(S(=O)(=O)Nc2cc(/C=C\c3cc(OC)c(OC)c(OC)c3)cc(OC)c2OC)cc1OC`, for which the growth was 25.3% (inactive).

`COc1ccc(-c2nc3sccn3c2-c2ccnc(NCCNS(=O)(=O)c3ccc(C(F)(F)F)cc3)n2)cc1`: the growth was 8.83% (active).

Regarding `CCN(CC)CCSc1c2ccc(Cl)cc2nc2ccc(OC)cc12`, the growth was 72.7% (inactive).

For `COc1ncc(-c2ccc3ncnc(Nc4cccc(Cl)c4)c3c2)cc1NS(=O)(=O)CCN1CCOCC1`, the growth is 12.7% (inactive).

In the case of `O=c1[nH]c(CN2CCN(c3ccccc3F)CC2)nc2sc3c(c12)CCC3`, the growth is 107% (inactive).

Take `O=C(Nc1cccc(Cl)c1)c1cc([N+](=O)[O-])ccc1O`: the growth was 25.4% (inactive).

Turning to `Cc1cc(N/C=c2\sc3ncnn3c2=O)no1`, the growth was 92.5% (inactive).

For the compound `c1ccc2c(c1)Oc1ccccc1C2C1c2ccccc2Oc2ccccc21`, the growth is 103% (inactive).

`CC(C)CCN(CCCNc1c2c(nc3ccccc13)CCCC2)CCC(C)C`: the growth is 56.4% (inactive).

Take `COc1cc(/C=C/C(=O)c2ccccc2O)ccc1OCCCOc1cc2c(cc1OC)C(=O)N1CCC[C@H]1C=N2`: the growth is -21.7% (active).

With `O=C1NC(Cc2c[nH]c3ccccc23)C(=O)N1Cc1ccc(Cl)cc1` (centres undefined), the growth was 73.1% (inactive).

`COc1ccc(C2CC(c3cccs3)=NN2c2ccc(S(=O)(=O)NC(=O)NCc3cccc(OC)c3)cc2)cc1` (centres undefined): the growth was 95.3% (inactive).

Consider `CCOC(=O)C1=C(CSC(=S)N(C2CCCCC2)C2CCCCC2)N(C)C(=O)NC1c1ccccc1` (centres undefined), for which the growth is 35.8% (inactive).

As for `COc1cccc2nc(Nc3ccc(NC(=O)c4ccc5ncccc5c4)cc3)ccc12`, the growth was 33.4% (inactive).

Consider `Cc1cc(NC(=O)COC(=O)c2sc3cc(F)ccc3c2Cl)no1`, for which the growth was 114% (inactive).

As to `CC/C=C\C[C@H](O)C/C=C1/C(=O)C(Cl)=C[C@@H]1C/C=C\CCCC(=O)O`, the growth is 14.7% (inactive).

As for `O=Nc1c(-c2c(O)[nH]c3ccc([N+](=O)[O-])cc23)[nH]c2ccc(O)cc12`, the growth was -7.92% (active).

`O=C(Nc1ccc(F)cc1)c1cc([N+](=O)[O-])ccc1O`: the growth was 32.4% (inactive).

With `Cc1ccc(S(=O)(=O)OCC(=O)Nc2ccc(C(=O)O)c(O)c2)cc1`, the growth is 92% (inactive).

Turning to `Cc1cc(C)c(NC(=O)c2sc3nc4c(cc3c2N)CN(Cc2ccccc2)CC4)c(C)c1`, the growth is 20.9% (inactive).

On to `COc1ccc(-c2nnc(COc3ccc(NS(=O)(=O)c4ccc(OC)cc4)cc3F)o2)cc1`, for which the growth was 43.4% (inactive).

In the case of `Cc1ccc2nc(-c3c(CCCO)noc3N)[nH]c(=O)c2c1`, the growth was 90.4% (inactive).

As to `O=[N+]([O-])c1ccc(S(=O)(=O)N2CCN(c3ccnc4cc(Cl)ccc34)CC2)c([N+](=O)[O-])c1`, the growth was 25.7% (inactive).

Turning to `CCN(Cc1ccc(CN(CC)C(=O)C(Cl)(Cl)Cl)cc1)C(=O)C(Cl)(Cl)Cl`, the growth was 32.5% (inactive).

Regarding `COc1ccc(Cn2cc(COc3cc(/C=C/C(=O)c4cc(OC)c(OC)c(OC)c4)ccc3OC)nn2)cc1`, the growth was -2.32% (active).

With `N#CC1=C(N)n2nc(-c3ccncc3)nc2NC1c1cccc2ccccc12` (centres undefined), the growth was 74.9% (inactive).

In the case of `COc1ccc(/C=C/C(=O)c2ccc(B(O)O)cc2)cc1O`, the growth was 6.12% (active).

With `Nc1nc(-c2ccccc2)cs1`, the growth is 109% (inactive).

As to `NS(=O)(=O)c1ccc(NCC(=O)Nc2ccc(-c3nc4ccccc4s3)cc2)cc1`, the growth was 36.7% (inactive).

`COc1cc(Br)c(OC)cc1Br`: the growth is 96.2% (inactive).

Take `COc1cc(NS(C)(=O)=O)ccc1Nc1c2ccc([N+](=O)[O-])cc2nc2c(C)cccc12`: the growth is -19.8% (active).

`O=C(Nc1ccc(I)cc1)c1cccc([N+](=O)[O-])c1O`: the growth was 6.95% (active).
